According to PubChem BioAssay (NCI):
The panel holds about 83,000 compounds, 20% with a hit somewhere; the sample as a whole holds those more often.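 96-well plates, one dose, 48 hours. Percent growth reported; active if below 10.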 Activity calls are given as the source filed them.

Legend:
Assay in all cases: NCI-60 one-dose screen, 48 h (100 = growth as untreated, 0 = no growth, -100 = all killed)
Details in all cases: 10 µM unless noted
[1] = tested on: NCI-H23 lung
[2] = tested on: NCI-H226 lung
[3] = tested on: NCI-H322M lung
[4] = tested on: HOP-62 NSCLC
[5] = tested on: NCI-H460 lung
[6] = tested on: HOP-92 NSCLC
[7] = tested on: NCI-H522 lung
[8] = tested on: A549/ATCC NSCLC
[9] = tested on: 786-0 renal
[10] = tested on: COLO 205 colon
[11] = tested on: DU-145 prostate
[12] = tested on: K-562 leukemia
[13] = tested on: MALME-3M melanoma
[14] = tested on: MDA-MB-231 breast
[15] = tested on: RXF 393 renal
[16] = tested on: SF-268 CNS
[17] = tested on: SF-295 CNS
[18] = tested on: SF-539 CNS
[19] = tested on: UACC-257 melanoma
[20] = tested on: M14 melanoma

Measured: growth

O=C(O)c1cn(C2CC2)c2cc(N3CCN(C(=O)N/N=C/c4cccc5ccccc45)CC3)c(F)cc2c1=O
inactive: [1] 93.9% | [2] 94.3% | [3] 101% | [4] 95.2% | [5] 106% | [6] 97.2% | [7] 81% | [8] 106% | [9] 71.7% | [10] 114% | [11] 104% | [12] 103% | [13] 101% | [14] 94.9% | [15] 95.5% | [16] 86.3% | [17] 104% | [18] 93.4% | [19] 98.8% | [20] 93.1%

CC(=O)c1c(Nc2cccc(F)c2)[nH]c2c(Cl)cc(Cl)c(Cl)c2c1=O
active: [1] 3.83% | [2] -4.3% | [3] 9.02% | [4] -10.1% | [5] 3.6% | [6] -14.2% | [7] -8.41% | [8] 4.98% | [10] -63.4% | [12] 7.81% | [13] -18.6% | [14] -3.57% | [15] 4.14% | [17] -28.4% | [18] 4.02% | [19] -14.2% | [20] 6.55%
inactive: [9] 12.2% | [11] 25.2% | [16] 19.2%

COc1cccc(-c2cn3nc(-c4cn(C)c5ccccc45)sc3n2)c1
inactive: [1] 90% | [2] 89.6% | [3] 96.9% | [4] 96.5% | [5] 101% | [6] 81.8% | [7] 67.6% | [8] 94.6% | [9] 104% | [10] 108% | [11] 106% | [12] 48% | [13] 84.1% | [14] 85.6% | [15] 104% | [16] 94.8% | [17] 96.3% | [18] 94% | [19] 97.5% | [20] 84.3%

O=c1c2ccccc2n(C[C@H]2CO2)c2ccccc12
active: [1] -58.2% | [4] -12.8% | [5] -40.5% | [6] -3.5% | [7] -37.5% | [8] -37.2% | [9] -14.1% | [10] 2.46% | [11] 2.26% | [12] 8.2% | [13] -74.3% | [14] 5.95% | [15] -67.1% | [16] -8.61% | [17] 5.39% | [18] -22.1% | [19] -10.1% | [20] 6.45%
inactive: [2] 51.4% | [3] 20%

COC(=O)c1c2c(c(C)[n+]([O-])c1C)C(=O)C(NCc1ccccc1)=CC2=O
inactive: [2] 73.3% | [4] 67.1% | [5] 11% | [6] 71.1% | [7] 28.8% | [8] 13.7% | [9] 60% | [11] 42.4% | [12] 24.4% | [14] 10.6% | [16] 28.3% | [17] 43.5%
active: [1] 9.17% | [3] 7.15% | [10] -9.35% | [13] -77.8% | [15] 3% | [18] 8.86% | [19] -22% | [20] 9.18%

CN1CC(c2ccc(Br)cc2)C(C(=O)c2ccc(Br)cc2)C12C(=O)Nc1ccccc12 (stereo not given)
inactive: [1] 67.7% | [2] 73.5% | [3] 89.9% | [4] 69% | [5] 73.3% | [6] 70.2% | [7] 58.2% | [8] 59.2% | [9] 79.2% | [10] 76.6% | [11] 83.5% | [12] 44.8% | [13] 81.7% | [14] 81.7% | [15] 69.7% | [16] 69.5% | [17] 78.5% | [18] 90.5% | [19] 85.5% | [20] 76%

COc1ccc2c(c1)CC[C@@H]1[C@@H]2CC[C@]2(C)C3C(=CC(COC(C)=O)C4C(=O)N(c5ccc(Cl)cc5)C(=O)C43)C[C@@H]12 (stereo not given in full)
inactive: [1] 91.8% | [2] 97.3% | [3] 107% | [4] 98.4% | [5] 110% | [6] 90.7% | [7] 89.9% | [8] 110% | [9] 111% | [10] 118% | [11] 106% | [12] 52.4% | [13] 101% | [14] 103% | [15] 110% | [16] 91.7% | [17] 105% | [18] 114% | [19] 109% | [20] 98.8%
